Laboratory results from the supplement of paper PMC6555819.

Columns and labels:
Experiment in all cases: PBM binding z-score (relative to random genomic background probes); higher = stronger binding; sequences stand for … in GC…GCGATTGACAGCGTAGAATGAAGG
[1] = system: RARb homodimer (NR concentration 270 nM)
How it was run: (§1)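 Custom Agilent 4×180K protein-binding microarrays carried double-stranded probes. Their 34-nt variable regions held direct-repeat seeds, single-nucleotide variants, half-site ablations and random human genomic background sequences. Arrays were incubated 1 h with ligand-free nuclear receptor dimers in PBS pH 7.4, 2% milk, 0.02% Triton X-100, 1 mM DTT, 0.2 mg/mL BSA and 0.4 mg/ml salmon testes DNA. Antibodies against each partner (one per run) detected binding, and scanned fluorescence was regression-normalized. Binding z-scores use random background probes as reference.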

[2] = system: RARg:RXRa (NR concentration 270 nM, RXRa partner concentration 90 nM)
How it was run: as §1

[3] = system: RARg homodimer (NR concentration 270 nM)
How it was run: as §1

[4] = system: RXRa DBDmut IVT, anti-RXR (DBD mutation: RXRa K156A/R161A, NR concentration 90 nM)
How it was run: as §1

[5] = system: RXRa homodimer (NR concentration 180 nM)
How it was run: as §1

[6] = system: THRa:RXRa (NR concentration 90 nM, RXRa partner concentration 90 nM)
How it was run: as §1

[7] = system: THRa homodimer (NR concentration 90 nM)
How it was run: as §1

[8] = system: VDR:RXRa (NR concentration 270 nM, RXRa partner concentration 90 nM)
How it was run: as §1

[9] = system: VDR homodimer (NR concentration 270 nM)
How it was run: as §1

Sequence | PBM binding z-score [1] | PBM binding z-score [2] | PBM binding z-score [3] | PBM binding z-score [4] | PBM binding z-score [5] | PBM binding z-score [6] | PBM binding z-score [7] | PBM binding z-score [8] | PBM binding z-score [9]
CCTCGGAGGACAGAAGGTCAGGGCTGTCCGCTTT | 3.88 | 3.67 | 3.54 | -0.126 | 2.22 | 2.35 | 0.202 | 0.967 | 0.107
TCGAGTAGGTTAGGGGAATTCAGAATGGCGTCGA | 0.239 | -0.23 | -0.153 | 0.0691 | -0.0464 | 0.0502 | -0.191 | -0.154 | -0.0168
TCTTGAAGATCAAGCAGGTTAAGAAAGCCTGAGT | -0.113 | -0.172 | -0.516 | 0.456 | 0.318 | 0.216 | -0.679 | 0.401 | -0.115
AGCACGAGGGCACGCTGAGTTGATAGCAGAGTAG | 1.33 | 1.97 | 2.42 | 1.87 | 1.52 | 2.05 | 0.103 | 2.17 | 0.992
CCAGATAGGTGAAAGGTAACTCAGTCTGGTACGC | 1.04 | 1.53 | 0.944 | 0.181 | 2.46 | 0.97 | 0.0815 | 0.921 | 0.348
CTACCAAGGTGAAAAAGGTCGTTGATTACTATTC | 2.39 | 2.01 | 1.33 | 1.01 | 2.21 | 2.42 | 0.518 | 4.09 | 1.4
TCTAGCAGGCCAGACGGTCACTCAAGAGGTACGG | 1.12 | 0.224 | 0.8 | -0.226 | 0.291 | -0.447 | -0.799 | -0.346 | -1.01
TGAATGTGGTTATAAGATCAGGGAACGTTGCAAA | 0.38 | 0.101 | 0.404 | -0.35 | 0.0364 | 0.133 | 0.0859 | 0.157 | 0.37
TCTGCTAGGTCAGTTGTTCAGCTAACGAGCTGCC | 2.19 | 2.19 | 3.35 | 0.434 | 0.641 | 1.25 | 0.158 | -0.272 | -0.531
CGAACTATGTCATTGACAGGACAGTGAATAGTAA | 0.32 | 0.772 | 0.637 | 0.491 | 0.127 | 0.297 | -0.398 | 0.154 | 0.0338
CGAACTAGGTCATTGACAGGACAGAGAATAGTAA | 2.47 | 4.41 | 4.12 | 2.25 | 2.5 | 2.8 | 0.787 | 2.18 | 1.26
TCAGACTGGTGAAGGTAACTCAGGTACGCAGTCG | -0.0938 | -0.218 | -0.262 | 0.596 | 0.463 | 0.985 | 0.0816 | 0.31 | -0.271
CCGACTGGGGCTAGGTTACCATAACGCACAGCCA | 0.542 | 0.00576 | 0.24 | -0.639 | 0.166 | 0.173 | -0.0667 | -0.65 | -0.608
GTACCAAGGTGAATACGTCGTTGATGAGTAGGCG | 0.139 | 0.764 | 0.692 | -0.417 | 0.56 | 1.19 | 0.199 | -0.262 | -0.342
CACACAGGGTCAGCTAGGCCAGAGTAGGGACGGC | 3.23 | 4.52 | 4.78 | 1.76 | 4.03 | 3.04 | 0.987 | 3.8 | 2
ACAGACAGGTGAGTGAAGGTAACTAAGCTGGACG | 0.0814 | 0.264 | 0.483 | -0.523 | 0.122 | 1.38 | -0.413 | -0.372 | -0.429
TCATATAGGTAAAAGGTGAACGTCGGTGTGGTAA | 2.19 | 2.22 | 1.26 | 1.84 | 2.94 | 1.84 | 0.67 | 1.79 | 0.547
ATCTCTAGGTAAAGATAGTCCAGTGAATGCAAAT | -0.17 | 0.22 | 0.658 | 0.0705 | 0.108 | 0.341 | 0.315 | -0.0135 | 0.0378
CCTACTCGGCCACGAAAGGTCATTGATTCAGTGA | 4.79 | 4.8 | 4.78 | 0.99 | 5.02 | 3.53 | 1.03 | 4.1 | 2.62
GCTGCTAGGTCAACTGATAGTCAGCTAAAGCTCG | 3.15 | 4.31 | 5.07 | 1.68 | 2.75 | 2.74 | 0.622 | 0.945 | 0.0089
ATCTCTAGGTAAAGATAGTTCAGTGGATGCAAAT | 0.847 | 0.4 | 0.785 | -0.122 | 0.17 | 0.667 | 0.0913 | 0.451 | 0.205
CGTCCAAGGTGAAGGTCAGTGAAAGAGACTCGAA | 3.4 | 3.39 | 3.88 | 0.585 | 2.36 | 2.71 | 0.956 | 0.859 | 0.389
CTTCCAAGGTCAGAGAGGTCAGTGAATGCCGAGT | 5.27 | 6.1 | 7.29 | 2.97 | 5.22 | 4.3 | 2.74 | 7.43 | 5.58
TCATATAGGTAATACAGGTGAAAGTAGGCATCTA | 0.649 | 0.714 | 0.742 | 1.81 | 1.2 | 1.05 | 0.429 | 1.41 | 0.305
CCGACTGGGGCAAAGGTTATCATACTCAGTACGA | 1.89 | 3 | 1.45 | 0.137 | 3.11 | 1.66 | -0.0355 | 1.46 | 0.133
CGTCCAAGGTCAGAGAGGTTAGTGAATGCCGAGT | 3.85 | 4.7 | 5.08 | 2.6 | 3.73 | 3.45 | 1.87 | 5.8 | 2.96
CCTACTGGGCCAAGGGCATTGATCAGTCAAAGCA | 0.581 | 0.0127 | 0.289 | -1.17 | -0.4 | 0.178 | -0.634 | – | -0.245

Sequence | PBM binding z-score [1] | PBM binding z-score [2] | PBM binding z-score [3] | PBM binding z-score [4] | PBM binding z-score [5] | PBM binding z-score [6] | PBM binding z-score [7] | PBM binding z-score [8] | PBM binding z-score [9]
GCAGACAGGTGAAACCCAGGTAACTCAGGGTGGC | 0.254 | 0.543 | 0.3 | -0.915 | 0.749 | 2.18 | 0.116 | -0.302 | -0.563
ATATGTAGGTTATCGGGTCATGCAGTTTGCGCAT | 3.1 | 3.43 | 2.66 | 0.921 | 3.76 | 3.54 | 3.02 | 4.98 | 3
CATACAGGGTCAGCTAGGCCAGGGTAGGGACGGC | 3.59 | 4.48 | 5.13 | 0.607 | 4.42 | 3.28 | 1.26 | 3.64 | 1.47
GATACAGGGTCAAGGCCAGTGTACGCGTATTGAT | 3.55 | 5.61 | 5.38 | 2.22 | 6.4 | 3.55 | 1.08 | 4.28 | 2.13
CCTAGCAGGCCTGGGTCACTCAAGCATTTCGCTT | 1.69 | 1.25 | 0.967 | -0.144 | 0.958 | 1.48 | 0.229 | 0.546 | -0.269
GCATATAGGTAATACGAGGTGAAAGTCCGATTGT | 0.883 | 0.378 | 0.419 | 0.527 | 0.781 | 4.46 | 1.41 | 0.598 | -0.0522
CGAATTAGGTCATTGACAGGACAGTGAATAGTAA | 2.68 | 4.6 | 4.22 | 2.69 | 2.53 | 3.33 | 1.54 | – | 1.22
CAAACTAGGTCAAGAGGTCACAGTCCGCTTCCCG | 5.76 | 7.87 | 7.83 | 2.79 | 7.55 | 4.57 | 3.21 | 5.92 | 3.7
CCAGACAGGTGAGACGGTAACTCAGCCTCGATTA | 0.4 | -0.0368 | 0.0246 | 0.0275 | -0.179 | -0.0755 | 0.114 | -0.29 | 0.029
TCTCGGAGGACACGAAAGTTCAGAGCTCGACATC | 3.16 | 2.2 | 3.44 | 1.32 | 1.14 | 2.22 | 0.943 | – | 2.55
GATACAGGTTCAAGGCCAGAGTACGCGTATTGAT | 1.44 | 1.82 | 1.3 | 3.5 | 2.13 | 1.55 | 0.144 | 3.41 | 3.82
TAGCCTAGGTTAGATCGGGCCAGTATACGCTATA | -0.0792 | -0.00796 | 0.127 | -0.662 | -0.141 | 2.61 | -0.725 | -0.4 | -0.374
GCTTGAAGATCAAGGTTAAGAAAGACTAAGCTAA | 0.0789 | 0.319 | 0.181 | -0.437 | 0.877 | 1.02 | -0.36 | 0.0982 | -0.116
CGTCCAACGTCAAAGGTCAGTGAAGAGATGACGG | 4.22 | 4.66 | 5.08 | 0.458 | 5.09 | 2.5 | 0.106 | 2.8 | 0.685
ATCTCTAGGTAAAGATGGTTCAGTGAATGCAAAT | -0.0603 | 0.324 | 0.292 | -0.0269 | 0.0778 | 0.592 | 0.0966 | 0.607 | 0.095
CCAACTGGGCCACGAAAGGTCATTGATTCAGTGA | 4.65 | 4.7 | 4.65 | 0.781 | 5.13 | 3.69 | 0.917 | 4.26 | 2.32
CAAACTAGGTCAAGGTCAAAGTCGGTTTGTGCCA | 5.13 | 6.18 | 6.97 | 3.21 | 6.34 | 4.35 | 3.74 | 5.23 | 4.46
CCAGACAGGTGACAAGGTAACTCAGCCTCGATTA | 0.759 | 0.862 | 0.728 | 0.06 | 0.446 | 1.24 | 0.784 | 0.0377 | -0.45
AATACAGCGTCATCGTAGGCCAGAGTACGCACAG | -0.094 | -0.121 | 0.174 | -0.495 | -0.0638 | 0.55 | -0.659 | -0.373 | -0.00282
GATACAGGGTCAGCTAGAGGCCAGCGTATGGAAA | 3.69 | 6.91 | 5.12 | 0.996 | 4.79 | 3.11 | 0.434 | 3 | 0.825
CCGACTGGGGCAGAAAGGTTACAATACCATCCGG | 1.83 | 1.59 | 1.25 | -0.65 | 1.75 | 0.907 | -0.555 | 1 | 0.0532
CTACCAAGGTGAACAAAGTCGTTGATTACTATTC | 0.608 | 0.623 | 0.808 | 0.695 | 0.378 | 1.69 | 0.927 | 0.601 | 0.24
CAAACTAGGTCACGAAAGGTCTAAGTCGAATGAC | 3.98 | 5.04 | 5.84 | 1.6 | 4.23 | 4.1 | 1.73 | 3.75 | 0.873
CGTCCAAGGCCAGCAGGTCAGTGAAAGCGACGTG | 2.34 | 1.85 | 2 | -0.479 | 0.648 | 1.3 | 0.193 | – | -0.465
ACTCGCAGGCCAAGGGTCACTCAAGATTAGTCCG | 3.81 | 4.36 | 3.98 | 1.03 | 3.97 | 2.95 | 0.204 | 2.89 | 0.901
AGTCAAAGTTCATCTAGGTAACGTTAGATATGCT | 3.74 | 5.6 | 6.39 | 4.62 | 4.96 | 2.94 | 0.114 | 5.11 | 5.6
